From PubChem BioAssay AID1159580 (chemical genetic matrix, 2015)
Out of some 5,500 compounds screened, about 2,000 (36%) were called active. Another 18% or so got no clear call; they are omitted. Cut-off read from the data, not from the text of the source: active = normalized growth mostly below about 0.91 (no sharp cut-off); inconclusive = no clear call, values can overlap the other calls; inactive = mostly above about 0.92. The list shows a part of the results.

Assay: chemical genetic growth profiling, strain panel (AID 1159580);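 note: tested at 20 µM; growth read once vehicle control cultures reached saturation at 30 °C; 1 = growth at the plate median or of vehicle wells; lower values mean less growth of the strain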
Details: S. cerevisiae deletion strains, growth OD

Measured: normalized growth

COc1ccc(CN(CCN(C)C)c2ncccn2)cc1
inactive: locus YAL021C, strain ccr4, active compounds read low 1.01 | locus YAL026C, strain drs2, active compounds read low 1.04 | locus YAL030W, strain snc1, active compounds read low 0.997 | locus YBL061C, strain skt5, active compounds read low 1.01 | locus YBR009C, strain hhf1, active compounds read low 1.01 | locus YBR023C, strain chs3, active compounds read low 1.01 | locus YBR171W, strain sec66, active compounds read low 1.01 | locus YBR231C, strain swc5, active compounds read low 1.04 | locus YBR279W, strain paf1, active compounds read low 1.01 | locus YCL011C, strain gbp2, active compounds read low 1.01 | locus YCL016C, strain dcc1, active compounds read low 1.01 | locus YCL061C, strain MRC1, active compounds read low 1.02 | locus YCL069W, strain vba3, active compounds read low 1.01 | locus YCR088W, strain abp1, active compounds read low 1.01 | locus YDL005C, strain med2, active compounds read low 1.01 | locus YDL040C, strain nat1, active compounds read low 1.02 | locus YDR001C, strain nth1, active compounds read low 1.02 | locus YDR069C, strain doa4, active compounds read low 1 | locus YDR137W, strain rgp1, active compounds read low 1.01 | locus YDR159W, strain sac3, active compounds read low 0.992 | locus YDR195W, strain ref2 1 | locus YDR297W, strain sur2, active compounds read low 1.02 | locus YDR334W, strain swr1, active compounds read low 0.998 | locus YDR335W, strain msn5, active compounds read low 1.01 | locus YDR392W, strain spt3, active compounds read low 1.03 | locus YEL003W, strain gim4, active compounds read low 1.01 | locus YEL037C, strain rad23, active compounds read low 1.01 | locus YEL061C, strain CIN8 (second series), active compounds read low 1 | locus YER015W, strain faa2, active compounds read low 1.02 | locus YER016W, strain bim1, active compounds read low 1.02 | locus YER111C, strain swi4, active compounds read low 1.02 | locus YER155C, strain BEM2 (second series), active compounds read low 1.05 | locus YFR010W, strain ubp6, active compounds read low 1.01 | locus YGL167C, strain pmr1, active compounds read low 1.02 | locus YGL173C, strain kem1, active compounds read low 1.03 | locus YGL227W, strain vid30, active compounds read low 1.01 | locus YGL240W, strain doc1, active compounds read low 1.01 | locus YGL253W, strain hxk2, active compounds read low 1.02 | locus YHR013C, strain ard1, active compounds read low 1.01 | locus YHR027C, strain rpn1, active compounds read low 1.01 | locus YHR030C, strain SLT2, active compounds read low 1 | locus YHR079C, strain IRE1, active compounds read low 1 | locus YHR142W, strain chs7, active compounds read low 1.04 | locus YJL092W, strain hpr5, active compounds read low 1.03 | locus YJL095W, strain BCK1 (second series), active compounds read low 1.01 | locus YJL095W, strain BCK1, active compounds read low 1 | locus YJL115W, strain asf1, active compounds read low 1.01 | locus YJL129C, strain trk1, active compounds read low 1.01 | locus YJL154C, strain vps35, active compounds read low 1.01 | locus YJL164C, strain tpk1, active compounds read low 1.02 | locus YJL166W, strain qcr8, active compounds read low 0.995 | locus YJR066W, strain TOR1, active compounds read low 0.954 | locus YKL160W, strain elf1, active compounds read low 1.02 | locus YKR026C, strain gcn3, active compounds read low 1 | locus YKR091W, strain srl3, active compounds read low 1 | locus YLL001W, strain dnm1, active compounds read low 1.01 | locus YLL026W, active compounds read low 1 | locus YLL041C, strain sdh2, active compounds read low 0.995 | locus YLR027C, strain aat2, active compounds read low 1.01 | locus YLR113W, strain HOG1, active compounds read low 1 | locus YLR221C, strain rsa3, active compounds read low 0.998 | locus YLR258W, strain gsy2, active compounds read low 1.03 | locus YLR262C, strain YPT6 (second series), active compounds read low 1.01 | locus YLR320W, strain mms22, active compounds read low 1.01 | locus YLR342W, strain FKS1, active compounds read low 1.02 | locus YLR357W, strain rsc2, active compounds read low 1.01 | locus YLR370C, strain arc18, active compounds read low 1.03 | locus YLR384C, strain iki3, active compounds read low 1.02 | locus YML120C, strain ndi1, active compounds read low 1.01 | locus YMR058W, strain fet3, active compounds read low 1.03 | locus YMR125W, strain sto1, active compounds read low 1.01 | locus YMR129W, active compounds read low 1.02 | locus YMR205C, strain PFK2, active compounds read low 1.02 | locus YMR231W, strain pep5, active compounds read low 1.02 | locus YNL071W, strain lat1, active compounds read low 1.02 | locus YNL183C, strain NPR1, active compounds read low 0.943 | locus YNL209W, strain ssb2, active compounds read low 1.03 | locus YNL248C, strain rpa49, active compounds read low 1.03 | locus YNL322C, strain KRE1 (second series), active compounds read low 1.02 | locus YNR049C, strain mso1, active compounds read low 1.01 | locus YOR001W, strain rrp6, active compounds read low 1.01 | locus YOR070C, strain gyp1, active compounds read low 1.02 | locus YOR080W, strain dia2, active compounds read low 1.01 | locus YOR083W, strain WHI5, active compounds read low 0.981 | locus YOR106W, strain vam3, active compounds read low 1.02 | locus YOR231W, strain MKK1, active compounds read low 0.99 | locus YOR265W, strain rbl2, active compounds read low 1.02 | locus YOR270C, strain vph1, active compounds read low 1.03 | locus YOR290C, strain snf2, active compounds read low 1.02 | locus YPL051W, strain arl3, active compounds read low 1.02 | locus YPL078C, strain atp4, active compounds read low 1.02 | locus YPL106C, strain sse1, active compounds read low 0.994 | locus YPL240C, strain hsp82, active compounds read low 0.999 | locus YPL256C, strain CLN2, active compounds read low 0.991
